Experimental data published in the supplement of paper PMC10338343.
± gives the standard deviation.

System: EfPiwi piRISC loaded with L1MC piRNA (26 nt)
Experiment: pre-steady-state target cleavage rate (min^-1); auxiliary factor: none (no Gtsf1); guide: L1MC piRNA 5'p-UAACUAAAUACUAUGCAAGCUGUAGG; MIWI and MILI are mouse PIWI proteins and EfPiwi is from a freshwater sponge; tags in brackets are library labels; higher = faster piRNA-guided slicing of the target
Method: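 Cleave-'n-Seq: a library of target RNAs (target site in constant flanks) at […] was incubated with 1 nM active freshwater sponge Ephydatia fluviatilis Piwi piRISC (synthetic 5'-monophosphorylated piRNA guide) with or without 500 nM EmGtsf1 at 33 °C for 1 min to 16 h. Uncleaved targets were sequenced and the pooled three trials fitted to a burst-and-steady-state model to give the pre-steady-state cleavage rate (min^-1). Sequence is the target site only. Fits with R² ≤ 0 are excluded.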

pre-steady-state target cleavage rate, 0.0117 ± 0.0058:
UCCUGGAUCAGCUUGCAUAGUAUAUAGUUA

pre-steady-state target cleavage rate, 0.00968 ± 0.0057:
UCCUGGUUACAGCUUGCAUAGUAUUUAGUUA

pre-steady-state target cleavage rate, 0.0241 ± 0.0099:
UCCUGGAUCUGCUUGCAUAGUAAUUAGUUA

pre-steady-state target cleavage rate, 0.00517 ± 0.0042:
UCCUGGAUGAGCUUGCAUAGUAGUUAGUUA

pre-steady-state target cleavage rate, 0.0179 ± 0.0092:
UCCUGGAUCAGCUUGCAUAGUAUGUAGUUA

pre-steady-state target cleavage rate, < 0.0001:
UCCUGGAUCAGCUUGGAUAGUAUUUACAAA
UCCUGGAUGUCGAACGUAAUGUAUUUAGUUA
UCCUGGAUGUCGUUACAUAGUAUUUAGUUA
UCCUGGAACAGCUUCCAUAGUAUUAAGUUA
UCCUGCUACAGCAUCCAUAGUAUUUAGUUA
UCCUGGAUGUCGAACGUUAGUAUCUAGUUA
UCCUGGAUGUCGAACGAUAUAUUUAGUUA
UCCUGGAUGUCGAUGCAUCGUAUUUAGUUA
UCCUGGAUGUCGAACGUUUGUAAUUAGUUA
UCCUCCUACACGAUGCAUAGUAUUUACAAA
UCCUGGAUGUCGAUGCAUAGUCAUUUAGUUA
UCCUGGAUGUCCUUCCAUAGUAAUUAGUUA
UCCUGGAUGUCGAAGCAUAGUAUAUUAGUUA
UCCUGGAUGUCGAUGCAGUAGUAUUUAGUUA
UCCUGGAUGUGCAUGCAUAGUAUUUAGAUA
UCCUGGAUGAGCUUGGAUUGUAUUUAGUUA
UCCUGGAUGUCGAAGCAUAGUAUUUACUAA
UCCUGGAUGUCGAACGAAAGUUUUUAGUUA
UCCUGGAUGUCGAACGUAUGUCUUUAGUUA
UCCUGGAUCACGUUGCAUAGUAUUUAGAAA
UCCUGGAUGUCGAACCAUAGUAGUUUAGUUA
UCCUGGAUGUCGAAGCAUAGAUAUUUAGUUA
UCCUGCUACAGCUUCGUUAGUAUUUUCAAA
UCCUCCUACAGGAUGCAUAGUAUUUUCAAA
UCCUGGAUGUCGAAGCAAAGUAUUUACUUA
UCCUGGAUGUCGAAGCUAUAGUAUUUAGUUA
UCCUGGAUGUCGUUGCAUAGAUAUUAGUUA
UCCUGGAUGUCGAAGCAUAGUUUUUACUUA
UCCUGGAUGUCGAAGCAUAGUAUUUAGCUA
UCCUCCUACAGCUUGCAAUCUAUUUUCAAA
UCCUGCUACAGCUUGCAUACAUUUUAGUAA
UCCUGGAUGUCGAAGCAAAGUAUUUAGAUA
UCCUGCUACAGGAAGCAUAGUAUUUACAAA
UCCUGGAUGUCGAACGUUAGUAAAUAGUUA
UCCUGGAUGUCCUUGCUAAGUAUUUAGUUA
